Data from PubChem BioAssay (EPA / NIEHS).
“And” between values parts separate entries of the source, which are not always exact repeats. Equal entries are not always repeated. Records with an inconclusive call do not appear. More than one record can exist for a structure, and the calls need not agree. The source made the active and inactive calls. How the source made its calls: active means hit-call score of the fitted dose curve at least 0.9, where 1 is the maximum; inconclusive means response in the unintended direction; inactive means score below 0.9.

The compounds below were run on xenobiotic metabolism (CYP1A2), CYP1A2 (gene 1544) (assay: CLD_CYP1A2_24hr: CellzDirect (CLD) Gene Expression Assay for xenobiotic metabolism (CYP1A2) at 24 hours (AID 2283683)).
Method: CLD_24hr is a cell-based, multiplexed-readout assay that uses hepatocyte, a human liver primary cell, with measurements taken at 24 hours after chemical dosing in a 96-well plate.CLD_CYP1A2_24hr is one of 16 assay component(s) measured or calculated from the CLD_24hr assay. It is designed to make measurements of mRNA induction, a form of inducible reporter, as detected with chemiluminescence signals by Quantitative Nuclease Protection Assay (qNPA) technology.Data from the assay component CLD_CYP1A2_24hr was analyzed at the endpoint, CLD_CYP1A2_24hr, in the positive analysis fitting direction relative to DMSO as the negative control and baseline of activity. Using a type of inducible reporter, gain-of-signal activity can be used to understand changes in the reporter gene as they relate to the gene CYP1A2. Furthermore, this assay endpoint can be referred to as a primary readout. To generalize the intended target to other relatable targets, this assay endpoint is annotated to the cyp intended target family, where subfamily is xenobiotic metabolism.
Human hepatocyte cultures were treated daily for two consecutive days with fresh dosing solutions containing appropriate concentrations of the 320 ToxCast chemicals (chemical identities were blinded to CellzDirect and other ToxCast collaborators), vehicle control (0.2% DMSO), and positive control inducers as summarized in Table 1. Due to the large number of treatment groups and chemicals examined, the ToxCast chemicals were divided into two groups (spanning two independent cultures of hepatocytes from separate donor preparations (Hu778: ToxCast plates 1 and 2; Hu776: ToxCast plates 3 and 4). Each preparation of human hepatocyte cultures was treated with respective vehicle control, medium only control, set of six positive controls/reference chemicals for the five hepatic receptor pathways, and a subset of eight of the ToxCast chemicals (indoxacarb, pyrithiobac-sodium, norflurazon, cyhalofop-butyl, methomyl, thiram, acetochlor, and propiconazole). These replicate data, coupled with internal replicates designed within the blinded ToxCast chemical library, provided additional data to evaluate interindividual differences between hepatocyte preparations and their potential impact on chemical profiles.Cell morphology and integrity were evaluated using phase-contrast microscopy as an indicator of hepatocyte cell health (Tyson & Green, 1987). Cultures for each treatment group (i.e., media, vehicle [0.2% DMSO], positive control inducers [multiple concentrations], and the ToxCast chemicals [multiple concentrations]) were observed and cell morphology was assessed relative to vehicle control cultures at each harvest time point (0, 6, 24, or 48 h). […] Images were evaluated at the conclusion of the study to assess changes in cell integrity and account for the effects of chemical exposure on uncharacteristic changes in concentration-dependent gene expression profiles. The results from these determinations of apparent cytotoxicity were annotated (yes/no) alongside the corresponding qNPA data for reference.At the conclusion of each treatment period, hepatocyte cultures (96-well) were washed with 1 volume of HBSS, lysed by addition of 25 ul ArrayPlate lysis buffer (HTG, Tucson, AZ), and 70 ul/well of Denaturation Oil, denatured by incubation at 95C for 10 min, and frozen at approximately -70C until analysis by nuclease protection assay (qNPA) (Roberts et al., 2007). For qNPA analysis, cell lysates were thawed at 50C for approximately 30 min, qNPA probes were added, and samples were incubated at 95C for 10 min to begin the detection process by denaturing the target RNA, dissociating the duplexes and secondary structure hybridization. At the conclusion of the hybridization period, S1 nuclease reagent was added to each sample to digest all nonprotected nucleotides at 50C for 60-90 min. […]
In the case of CCCC1COC(Cn2cncn2)(c2ccc(Cl)cc2Cl)O1 (stereo not given), the AC50 is reported as 2.13 µM (active).
For C=CC1(C)OC(=O)N(c2cc(Cl)cc(Cl)c2)C1=O (stereo not given), the AC50 was 2.47 µM (active).
In the case of COP(=S)(OC)Oc1nc(Cl)c(Cl)cc1Cl, the AC50 is reported as 4.43 µM (active).
CCOC(=O)CC(SP(=S)(OC)OC)C(=O)OCC (stereo not given) was tested, and the AC50 was 8.3 µM (active).
Cc1ccc(-c2c(Cl)nc(C#N)n2S(=O)(=O)N(C)C)cc1 was tested, and the AC50 was 0.521 µM (active).
With COC(=O)c1ccccc1C(=O)OC the outcome was “inactive”.
In the case of O=C(O)c1nc(Cl)ccc1Cl, the outcome is reported as “inactive” and the AC50 is reported as 9.48 µM (active).
With Fc1ccc(Oc2ccnc3cc(Cl)cc(Cl)c23)cc1 the AC50 was 2.84 µM (active).
C#CCOS(=O)OC1CCCCC1Oc1ccc(C(C)(C)C)cc1 (stereo not given) was tested, and the AC50 was 3.11 µM (active).
For CC1COC(Cn2cncn2)(c2ccc(Oc3ccc(Cl)cc3)cc2Cl)O1 (stereo not given), the AC50 was 0.729 µM (active).
With Oc1ccccc1-c1ccccc1 the AC50 was 20 µM (active).
C=CCC1=C(C)C(OC(=O)C2C(C=C(C)C)C2(C)C)CC1=O (stereo not given) was tested, and the outcome was “inactive”.
COC(=O)C=C(C)OP(=O)(OC)OC was tested, and the outcome was “inactive”.
With COc1nc(NC(C)C)nc(NC(C)C)n1 the AC50 was 3.61 µM (active).
In the case of CCCCNC(=O)OCC#CI, the outcome is reported as “inactive”.
For CCOc1cc(Oc2ccc(C(F)(F)F)cc2Cl)ccc1[N+](=O)[O-], the AC50 was 5.69 µM (active).
With COc1ccc(C(c2ccc(OC)cc2)C(Cl)(Cl)Cl)cc1 the AC50 was 20 µM (active).
In the case of COc1nc(C)nc(NC(=O)NS(=O)(=O)c2ccccc2CCC(F)(F)F)n1, the outcome is reported as “inactive” and the AC50 is reported as 1.7 µM (active) and 11 µM (active).
In the case of OC(c1ccc(Cl)cc1)(c1cncnc1)c1ccccc1Cl (stereo not given), the outcome is reported as “inactive”.
In the case of CON(C)C(=O)Nc1ccc(Cl)c(Cl)c1, the AC50 is reported as 1.29 µM (active).
For COc1cnc(OC)n2nc(NS(=O)(=O)c3c(OCC(F)F)cccc3C(F)(F)F)nc12, the outcome was “inactive”.
With O=C(Nc1ccccc1)Nc1ccnc(Cl)c1 the AC50 was 7.19 µM (active).
For CC1=C(C(=O)Nc2ccccc2)SCCO1, the AC50 was 15.1 µM (active).
In the case of COC(=O)C(C)Oc1ccc(Oc2ccc(Cl)cc2Cl)cc1 (stereo not given), the outcome is reported as “inactive”.
In the case of CCc1nn(C)c(C(=O)NCc2ccc(C(C)(C)C)cc2)c1Cl, the outcome is reported as “inactive”.
In the case of Cc1c(F)c(F)c(COC(=O)C2C(/C=C(\Cl)C(F)(F)F)C2(C)C)c(F)c1F (stereo not given), the outcome is reported as “inactive”.
In the case of COC(=O)N(OC)c1ccccc1COc1ccn(-c2ccc(Cl)cc2)n1, the AC50 is reported as 0.545 µM (active).
CCON=C(CC)C1=C(O)CC(c2c(C)cc(C)cc2C)CC1=O (stereo not given) was tested, and the outcome was “inactive”.
In the case of CCNc1nc(Cl)nc(NC(C)C)n1, the AC50 is reported as 3.11 µM (active).
With CNC(=O)ON=CC(C)(C)SC the outcome was “inactive”.
For CC(C)(C)c1ccc(CSc2cnn(C(C)(C)C)c(=O)c2Cl)cc1, the outcome was “inactive”.
With CNC(=S)S the outcome was “inactive”.
For CCOC(=O)C(Cl)Cc1cc(-n2nc(C)n(C(F)F)c2=O)c(F)cc1Cl (stereo not given), the outcome was “inactive”.
With N#CC(CCc1ccc(Cl)cc1)(Cn1cncn1)c1ccccc1 (stereo not given) the AC50 was 1.24 µM (active).
COc1nc(C)nc(NC(=O)NS(=O)(=O)c2ccccc2Cl)n1 was tested, and the outcome was “inactive”.
With O=C(O)COc1nc(Cl)c(Cl)cc1Cl the outcome was “inactive”.
In the case of CCOP(=S)(OCC)SCn1c(=O)oc2cc(Cl)ccc21, the AC50 is reported as 3.97 µM (active).
For C=CCC1=C(C)[C@@H](OC(=O)[C@@H]2[C@@H](C=C(C)C)C2(C)C)CC1=O, the outcome was “inactive”.
